Test results as given in PubChem BioAssay (Tox21).
Inconclusive results are not listed. A number with no mark means an inactive call. Calls of active or inactive are those of the source. The call rests on the fitted dose curve.

Each compound was assayed against Progesterone receptor (Homo sapiens) (UniProt P06401) (assay: qHTS assay to identify small molecule agonists of the progesterone receptor (PR) signaling pathway (AID 1346784; further: nearly all actives have a fitted effect of over 30% in size)). Conditions: PR-UAS-bla HEK293T, beta-lactamase FRET ratio, 16 h; series mostly up to 92.4 µM; activation: at the top concentration.
Chain of Progesterone receptor (Homo sapiens) (P06401 whole entry, looked up): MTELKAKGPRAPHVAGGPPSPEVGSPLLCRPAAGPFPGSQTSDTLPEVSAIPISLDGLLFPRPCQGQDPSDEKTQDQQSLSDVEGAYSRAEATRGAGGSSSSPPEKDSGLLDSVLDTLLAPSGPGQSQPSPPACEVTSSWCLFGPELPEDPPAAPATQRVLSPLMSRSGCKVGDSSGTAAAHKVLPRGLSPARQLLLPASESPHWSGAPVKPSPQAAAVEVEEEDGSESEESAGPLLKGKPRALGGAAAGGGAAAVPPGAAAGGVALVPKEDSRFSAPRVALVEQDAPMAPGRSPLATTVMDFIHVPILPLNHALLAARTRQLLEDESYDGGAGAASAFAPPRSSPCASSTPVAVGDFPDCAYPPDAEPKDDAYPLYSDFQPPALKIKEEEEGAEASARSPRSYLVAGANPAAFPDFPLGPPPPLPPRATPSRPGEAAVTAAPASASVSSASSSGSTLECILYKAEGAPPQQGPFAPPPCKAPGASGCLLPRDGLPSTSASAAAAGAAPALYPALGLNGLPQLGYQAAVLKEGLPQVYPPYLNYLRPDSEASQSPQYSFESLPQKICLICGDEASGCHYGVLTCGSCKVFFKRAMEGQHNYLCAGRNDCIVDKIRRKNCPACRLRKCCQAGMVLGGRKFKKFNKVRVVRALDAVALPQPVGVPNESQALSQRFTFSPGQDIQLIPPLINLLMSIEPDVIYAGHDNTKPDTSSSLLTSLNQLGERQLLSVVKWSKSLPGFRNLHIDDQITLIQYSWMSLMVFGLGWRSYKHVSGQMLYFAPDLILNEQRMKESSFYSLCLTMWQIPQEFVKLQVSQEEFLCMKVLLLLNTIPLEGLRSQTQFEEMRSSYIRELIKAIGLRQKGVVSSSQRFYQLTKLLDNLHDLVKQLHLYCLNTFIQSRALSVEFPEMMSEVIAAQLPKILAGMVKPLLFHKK
Excerpt: U.S. Tox21 Program National Center for Advancing Translational Sciences [NCATS] NIH Chemical Genomics Center [NCGC] U.S. Environmental Protection Agency [EPA] National Institutes of Environmental Health Sciences [NIEHS] National Toxicology Program [NTP] U.S. Food and Drug Administration [FDA] […] Endocrine disrupting chemicals (EDCs) and their interactions with steroid hormone receptors like PR causes disruption of normal endocrine function. To identify the compounds that activate PR signaling, a PR-UAS-bla GripTite cell line i.e. PR-UAS-bla HEK 293T (Invitrogen, Carlsbad, CA, USA) containing a beta-lactamase reporter gene under the control of an Upstream Activator Sequence (UAS) was used to screen Tox21 10K compound library.
Tox21 Assay Protocol Summary: PR-UAS-bla HEK 293T cells were dispensed at 3,000 cells/5 uL of assay medium containing 2% charcoal stripped FBS per well into black wall/clear-bottom 1536-well plates using a Multidrop Combi (ThermoFisher Scientific, Waltham, MA) dispenser. After the assay plates were incubated at a 37C and 5% CO2 for 6hr, 23 nL of compounds dissolved in DMSO, positive controls or DMSO only was transferred to the assay plate by a Pintool station (Kalypsys, San Diego, CA). The plates were incubated at 37C and 5% CO2 for 16hr. Then 1 uL of LiveBLAzer B/G FRET substrate was added using a BioRAPTR FRD (Flying Reagent Dispenser, Aurora Discovery, San Diego, CA). After the plates were incubated at room temperature for 2 hours, fluorescence intensity was measured by an Envision plate reader (PerkinElmer, Shelton, CT).
On the % scale 0 is the no-effect control and ±100 the full control effect; potency means the concentration at half of the fitted maximal effect.

Row | Compound | activation | Potency
1 | CCCCCCn1c(=O)c2c(ncn2C)n(C)c1=O | -1.43% [at 42.5 µM] | –
2 | FC(F)(F)C(Cl)(Cl)Cl | -0.941% | –
3 | CNCCC(Oc1ccccc1OC)c1ccccc1 (stereo not given) | -5.21% [at 42.5 µM] | –
4 | CCOC(=O)CS | – | 3.15 µM (active)
5 | OCC(CBr)(CBr)CBr | 2.91% | –
6 | Cc1cc(NS(=O)(=O)c2ccc(N)cc2)nc(C)n1 | 1.75% [at 42.5 µM] | –
7 | O=CCCc1ccccc1 | -1.84% | –
8 | Cc1ccc(C)c(N)c1 | -0.688% | –
9 | N#Cc1ccc(C(c2ccc(C#N)cc2)n2cncn2)cc1 | -1.29% [at 42.5 µM] | –
10 | OCCN(CCO)CCN(CCO)CCO | 3.58% | –
11 | CC(C)Nc1nc(N)nc(Cl)n1 | -1.22% | –
12 | C[C@]12CCC(=O)C=C1CC[C@@H]1[C@@H]2CC[C@@]2(C)[C@H]1CC[C@]2(O)C(=O)CO | – | 8.41 µM (active)
13 | CCOC(=O)[C@H](CCc1ccccc1)N[C@@H](C)C(=O)N1Cc2cc(OC)c(OC)cc2C[C@H]1C(=O)O | -0.612% [at 42.5 µM] | –
14 | CCC(=O)Nc1ccc(O)cc1 | -1.27% [at 42.5 µM] | –
15 | CC1=C(CC(=O)O)c2cc(F)ccc2/C1=C\c1ccc(S(C)(=O)=O)cc1 | -1.33% [at 42.5 µM] | –
16 | CC1(O)CSC(C)(O)CS1 (stereo not given) | -0.837% | –
17 | O=c1[nH]cnc2c1ncn2[C@@H]1O[C@H](CO)[C@@H](O)[C@H]1O | -1.96% [at 42.5 µM] | –
18 | Cc1nnc(SCC2=C(C(=O)O)N3C(=O)[C@@H](NC(=O)Cn4cnnn4)[C@H]3SC2)s1 | -0.309% [at 42.5 µM] | –
19 | C=CC1CO1 (stereo not given) | 0.121% | –
20 | CC(Oc1c(Cl)cccc1Cl)C1=NCCN1 (stereo not given) | -4.29% [at 42.5 µM] | –

Row | Compound | activation | Potency
21 | COc1ccccc1OCC(O)COC(N)=O (stereo not given) | 0.216% [at 42.5 µM] | –
22 | O=Cc1ccc(F)c(Br)c1 | 0.864% | –
23 | CO[Si](C)(C)OC | -1.41% | –
24 | COc1cc(Cl)ccc1Cl | 0.225% | –
25 | C/C(=N\O)[C@@H](C)NCC(C)(C)CN[C@H](C)/C(C)=N/O | -1.07% [at 42.5 µM] | –
26 | Cc1cc2c(s1)Nc1ccccc1N=C2N1CCN(C)CC1 | -1.68% [at 42.5 µM] | –
27 | CCCCN1C[C@H](O)[C@@H](O)[C@H](O)[C@H]1CO | 1.46% [at 42.5 µM] | –
28 | Clc1cccc(-c2cc(Cl)cc(Cl)c2)c1 | 6.93% | –
29 | CCN(CC)CC1CCCCN1CC(=O)N1c2ccccc2C(=O)Nc2cccnc21 (stereo not given) | 1.87% [at 42.5 µM] | –
30 | C1CSCCS1 | 0.466% | –
31 | O=C1CCCc2ccccc21 | 0.512% | –
32 | CCc1cc2cc(OC)c(OC)cc2c(Cc2ccccc2)n1 | 7.5% [at 42.5 µM] | –
33 | Cc1ccc(C=O)s1 | 0.193% | –
34 | CO[C@@]1(NC(=O)CSCC#N)C(=O)N2C(C(=O)O)=C(CSc3nnnn3C)CS[C@@H]21 | 0.444% [at 42.5 µM] | –
35 | CC(C)C[C@H](NC(=O)OCC1c2ccccc2-c2ccccc21)C(=O)O | -4.71% | –
36 | CC(CNC1CCCCC1)OC(=O)c1ccccc1 (stereo not given) | -0.62% [at 42.5 µM] | –
37 | CCCN(CCC)C(=O)C(CCC(=O)O)NC(=O)c1ccccc1 (stereo not given) | 1.07% [at 42.5 µM] | –
38 | COC(=O)c1ccc2cc(C(=O)OC)ccc2c1 | 2.44% [at 19 µM] | –
39 | C=CCCC=C | – | 19.9 µM (active)
40 | CC(C)=CCC[C@](C)(O)[C@@H]1CC=C(C)CC1 | 0.843% | –
